Sampled rows, rich in hits. Any-hit rate of the full collection: about 12%.
RORg inh – inhibitors of mouse ROR gamma transcriptional activity | Drosophila S2 Gal4-RORgamma UAS-luciferase reporter, 20 h | AID 2551 | P51450 | Potency, µM (highest dose often 53.6 µM), for inactives: top-dose activity change, negative = inhibition, hits mostly inhibitors | hit rate 5.4% among 310,000; also: nearly all actives have a fitted effect of over 60% in size
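Luciferase reporter read in Schneider cells carrying Gal4-RORγ (mouse) and UAS-Photinus luciferase; cells given compound 1 h before 700 uM copper sulfate induction, then incubated 20 h at ambient temperature.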
Gal4-VP16 FLuc – Gal4-VP16 reporter inhibition counter-screen; AID 2546; Potency, µM (highest dose often 53.6 µM), inactives show at the top dose activity, negative = inhibition, actives largely listed as inhibitors; hit rate 3.5% among 310,000; Drosophila S2 Gal4-VP16 UAS-luciferase, luminescence, 20 h;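 also: Gal4-VP16 expression switched on by copper sulfate through the metallothionein promoter; nearly all actives have a fitted effect of over 50% in size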
Sfp inh – blocks B. subtilis Sfp PPTase activity | Q9F4F7 | Biochemical Sfp PPTase activity, qHTS | Potency, µM, for inactives: largest response in the series, negative = inhibition, actives largely listed as inhibitors | hit rate 3.5% among 310,000 | AID 1490;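 also: the enzyme is Sfp with the accession as filed and its product quenches rhodamine fluorescence; 0% = enzyme reaction without inhibitor and -100% = no enzyme wells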
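Buffer: 50 mM Hepes-Na pH 7.6, 10 mM MgCl2, 0.01% Nonidet P-40, 0.01% BSA. Enzyme 15 nM, pre-exposed to compound 15 min; substrates then added and fluorescence change tracked over 30 min.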
PLK1 PBD inh – inhibitors of human PLK1 polo-box domain binding; P53350; Plk1 PBD binding of FITC phosphopeptide, fluorescence polarization; Potency, µM, for the others: max response, negative = inhibition, actives largely listed as inhibitors; hit rate 2.8% among 360,000; also: series mostly up to about 57 µM; nearly all actives have a fitted effect of over 65% in size
ALDH1A1 inh – blocks purified human ALDH1A1 activity; P00352; Purified ALDH1A1, NADH fluorescence, propionaldehyde substrate; Potency, µM (top dose mostly 75.3 µM), without a hit: at the highest dose activity, negative = inhibition, hits mostly inhibitors; hit rate 7.3% among 220,000; AID 1030; active = well fitted inhibition curve with a large enough effect, not every such curve was filed as active; inconclusive = small, poorly fitted or top-dose-only effect, or another doubt; inactive = no such curve, though single readings can be large or run the other way;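 also: plate controls were no enzyme wells and a reference inhibitor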
Target sequence (P00352 whole entry, looked up): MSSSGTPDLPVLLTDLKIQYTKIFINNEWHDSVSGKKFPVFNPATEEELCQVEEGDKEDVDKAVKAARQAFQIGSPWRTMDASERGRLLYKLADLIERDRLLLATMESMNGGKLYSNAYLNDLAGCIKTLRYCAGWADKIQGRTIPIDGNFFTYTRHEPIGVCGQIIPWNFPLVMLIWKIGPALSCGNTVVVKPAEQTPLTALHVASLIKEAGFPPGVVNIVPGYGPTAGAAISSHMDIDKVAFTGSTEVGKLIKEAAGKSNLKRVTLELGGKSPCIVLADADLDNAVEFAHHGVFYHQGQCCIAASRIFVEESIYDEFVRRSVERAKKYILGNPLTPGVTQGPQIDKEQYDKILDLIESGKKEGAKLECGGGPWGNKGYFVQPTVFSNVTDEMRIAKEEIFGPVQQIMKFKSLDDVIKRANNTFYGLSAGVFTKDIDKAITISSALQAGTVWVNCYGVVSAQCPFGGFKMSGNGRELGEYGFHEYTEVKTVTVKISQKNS
The depositor's hits bear a star; [ ] = dose if it differs, or a comment. Unless noted, calls follow the shape of the dose curve; as a rule, active = well fitted curve in the direction sought with a large enough effect; inconclusive = small, poorly fitted or top-dose-only effect, or another doubt; inactive = no such curve, though single readings can be large; an effect the other way counts as inactive or inconclusive. Unless noted, % is scaled to controls: 0 for no effect and ±100 for the full control effect; potency is read from the fitted curve at half-maximal effect.

Screening CCN(CC)S(=O)(=O)c1ccc(C(=O)NCc2n[nH]c(=S)n2-c2ccccc2OC)cc1 returned RORg inh -35%, Gal4-VP16 FLuc -5%, Sfp inh -22%, PLK1 PBD inh -7% and ALDH1A1 inh inconclusive.
For Brc1cc2c(cc1/C=N/Nc1nc(N3CCOCC3)nc(N3CCOCC3)n1)OCO2 the results were RORg inh 2%, Gal4-VP16 FLuc -18%, Sfp inh 4%, PLK1 PBD inh -8% and ALDH1A1 inh 20µM*.
CC(C)(C)[C@H]1CCC(=O)N([C@H](CSc2ccccc2)Cc2ccccc2)CC1 was read as RORg inh inconclusive, Gal4-VP16 FLuc -1%, Sfp inh -1% and PLK1 PBD inh -19%.
For O=C(COc1ccc(Cl)cc1)NNC(=O)c1ccccn1 the results were RORg inh 10µM*, Gal4-VP16 FLuc inconclusive, Sfp inh 19%, PLK1 PBD inh 3% and ALDH1A1 inh 1%.
For Cc1cc2nc(-c3nnnn3Cc3ccccc3)c(=O)[nH]c2cc1C the results were PLK1 PBD inh -12%.
Screening O=C(NCc1cccc(C(F)(F)F)c1)C1C(=O)Nc2ccccc2C(=O)N1C1CCCC1 (stereo not given) returned PLK1 PBD inh -6%.
For O=C(CSc1nnc(C2COc3ccccc3O2)o1)Nc1ccc(F)cc1Cl (stereo not given) the results were RORg inh 18%, Gal4-VP16 FLuc 0%, Sfp inh 16%, PLK1 PBD inh -15% and ALDH1A1 inh 10µM*.
`NC(=S)N/N=C/c1coc2c(ccc3ccccc32)c1=O` gave RORg inh 5.6µM*, Gal4-VP16 FLuc 7.9µM*, Sfp inh 8%, PLK1 PBD inh 2% and ALDH1A1 inh 2.2µM*.
CCn1cc(C(=O)NC(=S)Nc2cccc(O)c2)cn1 was read as RORg inh -27%, Gal4-VP16 FLuc -5%, Sfp inh 79µM*, PLK1 PBD inh -7% and ALDH1A1 inh -1%.
Screening COc1ccc(/C=C\C(=O)NCC(=O)N/N=C/c2cccc(OC)c2O)cc1 returned RORg inh 1.6µM*, Gal4-VP16 FLuc 7.9µM*, Sfp inh 3% and PLK1 PBD inh -9%.
Screening C=C1CCN(C(Cc2ccccc2)C(=O)NC2CCN(Cc3ccccc3)CC2)S(=O)(=O)c2ccccc21 (stereo not given) returned RORg inh 27%, Gal4-VP16 FLuc 3% and Sfp inh -12%.
For CCOc1ccc(S(=O)(=O)Nc2ccc3c(c2)OCO3)c2cccnc12 the results were RORg inh 25%, Gal4-VP16 FLuc -16%, Sfp inh 56µM*, PLK1 PBD inh -12% and ALDH1A1 inh -4%.
COc1ccccc1OCC(=O)N/N=C1/C=C(C)CC1 was read as RORg inh inconclusive, Gal4-VP16 FLuc -21%, Sfp inh -29%, PLK1 PBD inh -5% and ALDH1A1 inh -11%.
`Cc1ccc(NCC(=O)c2ccccc2)cc1Cl` gave RORg inh 6%, Gal4-VP16 FLuc -2%, Sfp inh 9%, PLK1 PBD inh -3% and ALDH1A1 inh 20µM*.
Screening Cc1cccc(C)c1NC(=O)CN(C)C(=O)COc1cccc2c1OC(C)(C)C2 returned PLK1 PBD inh 4%.
Screening O=C(c1ccc(Cl)c(S(=O)(=O)N2CCCCC2)c1)N1CCCCC1 returned RORg inh -12%, Gal4-VP16 FLuc 22%, Sfp inh 6% and PLK1 PBD inh -5%.
Screening O=C(NCC1CCCO1)c1[nH]c(C(F)(F)F)nc1-c1ccccc1 (stereo not given) returned PLK1 PBD inh -2%.
`O=S(=O)(N/N=C/c1cccnc1)c1ccc(Cl)c(Cl)c1` gave RORg inh -2%, Gal4-VP16 FLuc 2%, Sfp inh -1% and PLK1 PBD inh 13µM*.
O=C(Nc1nc2cc3c(cc2s1)OCO3)C1=COCCO1 was read as RORg inh 4.5µM*, Gal4-VP16 FLuc 4µM*, Sfp inh -1%, PLK1 PBD inh 1% and ALDH1A1 inh -1%.
`Cc1ccsc1/C=N/Nc1cccc(C(=O)O)c1` gave RORg inh inconclusive, Gal4-VP16 FLuc inconclusive, Sfp inh 8%, PLK1 PBD inh -9% and ALDH1A1 inh -5%.
O=C(O)c1ccc(-c2sc(Nc3ccccc3)n[n+]2-c2ccc(F)cc2)cc1 was read as RORg inh -9%, Gal4-VP16 FLuc 4%, Sfp inh -14% and PLK1 PBD inh -30%.
Screening CC1(C(=O)Nc2cccc3cccnc23)CCN1Cc1ccc(-c2ccccc2)o1 (stereo not given) returned PLK1 PBD inh -24%.
For O=C(O)CCSCC(=O)c1ccc2c(c1)OCCO2 the results were RORg inh 2µM*, Gal4-VP16 FLuc 3.5µM*, Sfp inh 45µM*, PLK1 PBD inh -12% and ALDH1A1 inh 15µM*.
`CC(C)NC(=S)NNC(=O)C12CC3CC(CC(C3)C1)C2` gave RORg inh 34%, Gal4-VP16 FLuc -18%, Sfp inh 6%, PLK1 PBD inh -12% and ALDH1A1 inh inconclusive.
For CC(=O)C(=Cc1ccc(-c2ccccc2)cc1)C(=O)c1ccccc1 the results were PLK1 PBD inh -15%.
For COc1ccc(N2C(=O)c3ccccc3C2=O)cc1 the results were RORg inh 14%, Gal4-VP16 FLuc 5%, Sfp inh 12%, PLK1 PBD inh -21% and ALDH1A1 inh 4%.
`Cc1ccccc1C(=O)N1CCC(C(=O)Nc2ccc(S(=O)(=O)N3C(C)CCCC3C)cc2)CC1` (stereo not given) gave PLK1 PBD inh 2%.
Cc1ccc(-c2csc(NC(=O)CSC3=NCCS3)n2)cc1 was read as RORg inh -40%, Gal4-VP16 FLuc 13µM*, Sfp inh inconclusive, PLK1 PBD inh -8% and ALDH1A1 inh -12%.
Cc1ccc(CN2C(=O)CCC2(C)c2nnnn2-c2ccc3c(c2)OCCO3)cc1 (stereo not given) was read as PLK1 PBD inh 3%.
COc1ccc(-c2nn(-c3ccccc3)cc2C(=O)OCC(=O)c2ccc(C)c([N+](=O)[O-])c2)cc1 was read as RORg inh inconclusive, Gal4-VP16 FLuc 18µM*, Sfp inh 17%, PLK1 PBD inh -8% and ALDH1A1 inh 6%.
CCOc1c(O)ccc(/C=C2\SC(=S)NC2=O)c1[N+](=O)[O-] was read as RORg inh 27%, Gal4-VP16 FLuc 10%, Sfp inh 11µM*, PLK1 PBD inh 30µM* and ALDH1A1 inh inconclusive.
O=C(O)C1Nc2c(cccc2C(F)(F)F)C2C=CCC12 (stereo not given) was read as RORg inh 6%, Gal4-VP16 FLuc 3% and Sfp inh 50µM*.
N#Cc1cccc(NC(=O)c2cc(C3CCCCN3C(=O)c3cccs3)on2)c1 (stereo not given) was read as PLK1 PBD inh -8%.

From PubChem
